# According to PubChem BioAssay AID602393 (Broad Institute, 2012):
# The campaign covered roughly 350,000 compounds. About 7,000 (2%) were called active. The sample as a whole holds a higher share of actives than the screen did. Unmarked numbers belong to inactive results. Cut-off read from the data, not from the text of the source: active = activation above about 40%; inconclusive = no clear call, values can overlap the other calls; inactive = below that.
# Test: Bmi1 luciferase reporter increase in mESCs, primary screen, esBAF inhibitor project, mouse ES cells, Bmi1 luciferase knock-in, single point (AID 602393);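 note: 0% = median of the plate's neutral control wells and 100% = double that signal; a rise in the Bmi1 reporter signal indicates esBAF inhibition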
# Settings: 24 h, at 12.5 µM, stronger effect = higher value, 100% = twice the neutral-well signal
row,Structure (SMILES),reporter increase
1,Cn1c(=NC(=O)c2ccco2)sc2cccc(F)c21,29%
2,COc1ccc(/C=N/Nc2ccccc2C(=O)O)cc1,-28.7%
3,CC(C)(C)NC(=O)NC(=O)COC(=O)CCC1CCCCC1,-5.79%
4,Cc1cc(NC(=O)COc2ccccc2C#N)no1,70% (active)
5,Cn1c(SCC(=O)Nc2nccs2)nnc1-c1cccnc1,-5.27%
6,CCOc1ccc2[nH]c(=S)sc2c1,27.8%
7,O=c1c2c(nc3n1CCCCC3)sc1c(O)cccc12,-22.9%
8,COc1ccc(-c2nc3ccccc3c(=O)n2CCc2ccc(O)cc2)cc1,9.53%
9,C/C(=C\C(=O)c1cccnc1)Nc1ccc(C)c(C)c1,64.2% (active)
10,C/C=C/c1ccc([C@H]2[C@@H](CO)N(C(C)=O)[C@H]2CN(C)S(C)(=O)=O)cc1,-4.53%
11,C[C@@H](O)C#Cc1cnc2c(c1)C(=O)N([C@@H](C)CO)C[C@H](C)[C@H](CN(C)C(=O)c1ccccc1F)O2,-1.43%
12,Cc1cc(Cl)nc(NC(=O)Nc2cccc(Cl)c2)n1,74.9% (active)
13,CC(C)CC#Cc1cnc2c(c1)C(=O)N([C@@H](C)CO)C[C@H](C)[C@@H](CN(C)Cc1ccccc1C(=O)O)O2,-9.83%
14,Cc1ccc(C(=O)N2CCCc3ccccc32)c(Cl)c1,-0.356%
15,CC(C)NC(=O)N(C)C[C@H]1OCCCC[C@H](C)Oc2ccc(NC(=O)Nc3ccc4c(c3)OCO4)cc2C(=O)N([C@H](C)CO)C[C@@H]1C,4.2%
16,Cn1nc(-c2ccccc2)c2cc([N+](=O)[O-])ccc21,-3.5%
17,C[C@@H](NC(=O)C[C@H]1CC[C@H](NS(=O)(=O)c2cccc(F)c2)[C@H](CO)O1)c1ccccc1,-2.73%
18,C[C@@H]1CCCCO[C@@H](CN(C)C(=O)NC2CCCCC2)[C@H](C)CN([C@@H](C)CO)C(=O)c2cc(NC(=O)Nc3ccc(F)cc3)ccc2O1,3.77%
19,O=C(c1cccnc1)N1C[C@@H]2[C@H](c3ccccc31)[C@@H](CO)N2C(=O)Nc1ccc(F)cc1,1.17%
20,CCC(=O)N1C[C@H]2[C@@H](c3ccccc31)[C@H](CO)N2Cc1ccccc1F,-1.5%
21,CCOC(=O)c1c(C)[nH]c(C(=O)OCC(=O)N2CCCC2=O)c1C,47% (active)
